Assay outcomes deposited in PubChem BioAssay by National Center for Advancing Translational Sciences (NCATS).
Compounds with a hit are over-represented: about 11% of the library has one in this group of screens.
Sfp inh: Sfp phosphopantetheinyl transferase inhibition. Q9F4F7. Biochemical Sfp PPTase activity, qHTS. Potency, µM, hits mostly inhibitors. 310,000 tested, 3.5% active;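 also: the enzyme is Sfp with the accession as filed and its product quenches rhodamine fluorescence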
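With Hepes-Na pH 7.6 buffer containing 10 mM MgCl2, Sfp (15 nM) modified BHQ-2-YbbR (12.5 uM) using rhodamine-CoA (5 uM). Two reads 30 minutes apart at 525/598 nm yielded each well's rate.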
Tau fluor cs: counter-screen for tau fibril formation inhibitors. 280,000 tested, 0.93% active. tau K18 P301L Alexa594 fluorescence, heparin fibrillization. Potency, µM (series often up to 57.7 µM); also: nearly all actives have a fitted effect of over 55% in size
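Human K18 P301L tau (15 uM unlabeled plus 0.24 uM Alexa 594-labeled, final) in 100 mM sodium acetate pH 7 was mixed with compound and 20 uM heparin and incubated 6 hr at 37 C.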
Tau fibril ThT: tau fibrillization inhibition (ThT binding); recombinant tau K18 P301L (four-repeat tau fragment), heparin-induced fibrillization, ThT fluorescence; AID 1460; 270,000 tested, 2.1% active; Potency, µM (titrated, usually from 57.4 µM), most hits filed as inhibitors; also: nearly all actives have a fitted effect of over 55% in size
Target sequence (P10636 561-689 P618L limits assumed): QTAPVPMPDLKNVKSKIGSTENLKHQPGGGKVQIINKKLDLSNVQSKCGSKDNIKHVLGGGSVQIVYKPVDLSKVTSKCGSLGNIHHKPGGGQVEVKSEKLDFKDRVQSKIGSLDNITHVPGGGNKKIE
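Heparin-induced (20 uM) aggregation of recombinant human K18 P301L tau, 15 uM unlabeled with 0.24 uM labeled, pH 7 acetate buffer, 6 hr at 37 C with compound. Fibrils quantified by 30 uM ThT fluorescence after 1 hr ambient incubation.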
G9a block: blocks human histone lysine methyltransferase G9a | Q96KQ7 | Potency, µM (highest dose often 102 µM), hits mostly inhibitors | 350,000 tested, 8.8% active | G9a H3K9 monomethylation, AlphaScreen, 2 h; also: nearly all actives have a fitted effect of over 75% in size
Target sequence (Q96KQ7 913-1193 limits assumed): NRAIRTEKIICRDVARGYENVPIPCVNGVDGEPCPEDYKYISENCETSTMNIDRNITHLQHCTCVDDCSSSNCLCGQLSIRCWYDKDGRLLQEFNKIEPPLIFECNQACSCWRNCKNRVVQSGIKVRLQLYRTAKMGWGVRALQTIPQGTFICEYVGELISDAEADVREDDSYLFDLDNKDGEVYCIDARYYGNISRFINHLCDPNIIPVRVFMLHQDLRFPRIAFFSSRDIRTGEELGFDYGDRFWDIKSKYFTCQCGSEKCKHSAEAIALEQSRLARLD
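Signal arises when biotinylated H3K9 peptide, once monomethylated, bridges streptavidin donor and antibody-captured acceptor beads. Enzyme at 20 nM was preincubated 15 min with test compounds; peptide 500 nM and SAM 20 uM then reacted for 2 h.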
Tau fibril FP: inhibitors of human tau fibril formation; P10636; K18 P301L tau heparin fibrillization, Alexa594 FP, 6 h; Potency, µM (titrated, usually from 57.7 µM), actives largely listed as inhibitors; 280,000 tested, 0.39% active; also: nearly all actives have a fitted effect of over 55% in size
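Human K18 P301L fragment (15 uM unlabeled plus 0.24 uM Alexa 594-labeled) in 100 mM sodium acetate pH 7 with compound, aggregation induced by 20 uM heparin for 6 hr at 37 C. ThT (30 uM) added for 1 hr, then Alexa 594 FP read.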
FBPA coupling cs: counter-screen for Giardia aldolase inhibitors: coupling enzyme system; coupling enzyme system counterscreen, AmpLite Red fluorescence; activity change, negative = inhibition, % at 58.2 µM, hits read low; 290,000 tested, 0.67% active; in the data active = activity change below about -30%
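First, compound is pin-transferred into glyceraldehyde-3-phosphate coupling-enzyme reagent at 57.5 uM final and held 10 min at RT. Next, substrate, coupling system and AmpLite Red are added. After 20 min RT, fluorescence (525/598 nm) is read.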
A number is an active result; – = inactive; ? = inconclusive; · = not tested or not shown; [ ] = another dose, or the depositor's remark. Unless noted, calls follow the shape of the dose curve; as a rule, active = well fitted curve in the direction sought with a large enough effect; inconclusive = small, poorly fitted or top-dose-only effect, or another doubt; inactive = no such curve, though single readings can be large; an effect the other way counts as inactive or inconclusive.

SMILES	Sfp inh	Tau fluor cs	Tau fibril ThT	G9a block	Tau fibril FP	FBPA coupling cs
CCc1nnc(SC(CC)C(=O)Nc2cc(C)ccc2C)c2cc3occc3n12 (centres undefined)	·	–	?	–	–	·
O=C(NNC(=S)Nc1ccc(Cl)cc1)c1ccccc1	–	·	·	35µM	·	·
Cc1occc1C(=O)NCc1ccc(C(=O)O)o1	50µM	–	–	–[12.7 µM]	–	–
CSc1nnc(-c2ccccc2)n1N	–	–	–	–	–	–
Cc1ccccc1Cn1nnc2c(=O)[nH]c(C3CCN(C(=O)c4ccccc4)CC3)nc21	·	–	–	–	–	·
CCSc1nnc2c(n1)OC(c1ccc(OC)cc1OC)N(C(C)=O)c1ccccc1-2 (centres undefined)	·	–	–	–	–	·
Cc1cccc(OCCCN2CCCCCC2)c1	–	–	–	6.3µM	–	–
CCOC(=O)c1c(-c2ccc(C)cc2)csc1NC(=O)C1CC=CCC1C(=O)O (centres undefined)	–	–	?	?	–	–
Cc1cc(C(=O)Nc2cccc(F)c2)c2c(C)nn(-c3cccc(Cl)c3C)c2n1	·	–	–	–	–	·
O=C(c1ccccc1F)N1c2nc(-c3ccco3)nn2C2(CCCCC2)[C@@H]2CCCC[C@@H]21	·	–	–	–	–	·
O=[N+]([O-])c1cc(C(F)(F)F)cc([N+](=O)[O-])c1N1CCCNCC1	–	–	–	?	–	–
CCOC(=O)c1sc(N/N=C/c2cccc(C)c2)nc1C	–	8.9µM[quencher]	?	–[2.33 µM]	?	–
Cc1ccc(/C=N/N2C(=O)C3C(C2=O)C2C=CC3C23CC3)o1 (centres undefined)	–	–	–	–	–	–
CCOC(=O)c1cc(-c2ccc(C)cc2)n(CCC(=O)Nc2ccc(OC)c(OC)c2)c1C	·	?	–	?	–	·
Cc1cccc(C(=O)NNC(=O)C(=O)NC(C)(C)C)c1	–	–	–	28µM	–	–
NC(N)=N/N=C/c1ccc(OCc2ccccc2)c(OCc2ccccc2)c1	56µM	·	·	?	·	–
Cc1ccc(OCC(=O)Nc2ccc(S(=O)(=O)Nc3ccccn3)cc2)cc1C	–	–	–	50.1µM	–	–
N#Cc1c(N)nc2c(c1-c1ccc(Br)s1)CCCC2	–	–	–	–	–	–
O=C(OCC(=O)c1ccc(Cl)s1)c1ccccn1	–	–	–	–	–	–
CCOC(=O)N1CCC(NS(=O)(=O)c2ccc(C)c(Cl)c2)CC1	–	–	–	–	–	–
CCOC(=O)CSC1=C(C#N)C(c2ccc(OC)cc2)C2=C(CC(C)(C)CC2=O)N1 (centres undefined)	35.5µM	–	–	–[12.7 µM]	–	–
O=C(COC(=O)CCc1nc2ccccc2c(=O)[nH]1)NC(c1ccccc1)c1ccccc1	–	–	–	–	–	–
NC(=O)[C@@H]1CCCCNc2c(F)cc([N+](=O)[O-])cc2C(=O)N[C@@H](CC(=O)O)C(=O)N[C@@H](CCC(=O)O)C(=O)N1	–	–	–	?	–	–
CCC(Oc1ccc2c(c1)C(=O)CC(C)(C)O2)C(=O)NCCN1CCCCCC1 (centres undefined)	?	–	–	12.6µM	–	–
COc1ccccc1Nc1n[nH]c(=S)s1	79µM	–	–	1.3µM	–	–
SMILES	Sfp inh	Tau fluor cs	Tau fibril ThT	G9a block	Tau fibril FP	FBPA coupling cs
COc1ccccc1N1CCN(C(=O)c2cnn(-c3cccc(Cl)c3)c2C2CCN(C(=O)OC(C)(C)C)CC2)CC1	·	–	–	–	–	·
COc1ccc(OC)c(S(=O)(=O)N2CCCC2C(=O)NC(C)c2ccccc2)c1 (centres undefined)	–	·	·	·	·	–
Cc1ccnc(SC2CC(=O)N(c3ccc(Br)cc3)C2=O)n1 (centres undefined)	–	·	·	·	·	–
Brc1ccc(OCCN2CCOCC2)cc1	–	·	·	28µM	·	–
CCOc1ccc(N2C(=O)/C(=C/c3ccccc3OCC(=O)OC)N(CC(=O)OC)C2=S)cc1	–	–	–	?	–	–
Fc1ccc(-c2nnc3sc(C4COc5ccccc5O4)nn23)cc1 (centres undefined)	–	–	?	–	–	–
COc1ccccc1-n1c(CNC(=O)c2cccs2)n[nH]c1=S	–	–	–	?	–	–
COc1ccc(-n2c(NN)nc3sc4c(c3c2=O)CCCC4)cc1	–	–	?	50µM	–	–
N#Cc1ccc(/C=N/NC(=O)c2cc(-c3cccs3)nc3ccccc23)cc1	?	?	–	–	?	–
